AI-2 QS modul = Vibrio harveyi AI-2 quorum sensing modulation | Vibrio harveyi JMH597 AI-2 luminescence/OD600 ratio, 9 h; stronger effect = lower value; strain lacks LuxN and CqsS sensors; 0 = neutral-control median | AID 2094 | activity change, % at 7.5 µM | hit rate 0.4% among 300,000; in the data active = activity change below about -75%, passing the limit was not always enough; inconclusive = no clear call, values can overlap the other calls;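 note: luminescence divided by OD600 gain over 9 h not by final OD600 alone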
PHOSPHO1 inh = blocks human PHOSPHO1 phosphatase activity; Q8TCT1; recombinant PHOSPHO1, absorbance phosphatase assay; inhibition, % at 13.3 µM; hit rate 1.1% among 290,000; in the data active = inhibition above about 60%
MLLE-PAM2 inh = inhibitors of microRNA-mediated deadenylation, human PABP1 MLLE binding | P11940 | GST-MLLE / FITC-PAM2 fluorescence polarization | inhibition, % at 20 µM | hit rate 0.36% among 360,000; in the data active = inhibition above about 35%, passing the limit was not always enough;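 note: plate controls were DMSO wells with GST-MLLE for no effect and wells lacking GST-MLLE protein for full effect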
PABP polyA inh = PABP-poly(A) binding inhibition. P11940. PABP-poly(A) RNA binding, fluorescence polarization. calls only at 35 µM. hit rate 1% among 290,000. AID 2014;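 note: calls also rest on retests at 20 µM and on dose response follow-up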
eIF4H inh = inhibitors of RNA binding by human eIF4H | Q15056 | eIF4H fluorescence polarization binding assay | inhibition, % at 35 µM | hit rate 0.94% among 290,000 | AID 2012;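 note: calls also rest on retests at 20 µM and on dose response follow-up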
ABCB6 inh MLPCN = blocks the human ABCB6 transporter; K562-ABCB6 porphyrin accumulation, flow cytometry, 1 h; stronger effect = lower value; fluorescence ratio to DMSO, % at 10 µM; hit rate 0.19% among 360,000; AID 602162;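 active = fluorescence ratio to DMSO below 75%, the collection mean minus 3 SD; inconclusive = too few cells collected in the well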;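 note: signal is porphyrin accumulated inside mitochondria; 100% equals median channel fluorescence of DMSO control wells; lower ratio means ABCB6 inhibition with less porphyrin fluorescence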
The depositor's hits bear a star; i = inactive; u = inconclusive; x = no result given; + = active, no number. A selection: hits, their analogues and other compounds. The true share with any hit is near 2.6%. Unless noted, the rule behind the calls is not given here.

SMILES	AI-2 QS modul	PHOSPHO1 inh	MLLE-PAM2 inh	PABP polyA inh	eIF4H inh	ABCB6 inh MLPCN
COC(=O)c1ccccc1NC(=O)CSc1nc(N)cc(=O)[nH]1	11.5	24.8	19.0	i	90.1*	104.0
CCOC(=O)c1c(NC(=O)C(Sc2ccccc2)c2ccccc2)sc(C(N)=O)c1C (stereo not given)	9.9	24.4	18.6	i	-10.2	100.0
O=C1CC=Nc2ccc([N+](=O)[O-])cc21	x	x	-4.5	x	x	99.0
Cc1ccccc1S(=O)(=O)NC(=O)C1(C)CCN1C(=O)CC(c1ccccc1)c1ccccc1 (stereo not given)	x	x	-5.6	x	x	96.0
Fc1ccc(CN2CC[C@H]3C=CCc4cccc(c43)C2)cc1	x	x	47.0*	x	x	108.0
COc1ccc(O)c(/C=N/NC(=S)Nc2cccnc2)c1	25.4	-83.1	41.3*	i	11.7	99.0
CC(C)c1onc(C(=O)N(C)C2CCCCC2)c1[N+](=O)[O-]	10.9	-3.7	-0.7	i	-4.6	100.0
CC(S(=O)(=O)c1ccccc1)S(=O)(=O)c1ccccc1	x	x	0.6	x	x	99.0
O=C(O)c1ccc2c(c1)NC(=O)C(N1CCCC1)S2 (stereo not given)	15.0	18.2	54.8*	i	49.3	103.0
Cc1[nH]nc2c(=S)[nH]c(=O)[nH]c12	x	x	40.1*	x	x	101.0
Cc1cccc(NC(=O)CCNC(=O)c2ccccc2Cl)n1	12.0	38.1	10.8	i	-1.2	103.0
O=[N+]([O-])c1ccc(N/N=C/c2ccc[nH]2)cc1	x	90.4*	-96.8	i	14.7	111.0
CCOc1ccc(-c2nnc(SCc3nnc(-c4ccccc4)o3)n2-c2ccccc2F)cc1	13.6	73.3*	-132.5	i	-1.7	93.0
CC1CCCC(C(=O)O)N1C(=O)CCS (stereo not given)	6.1	62.2*	30.5	i	-8.5	96.0
O=C1CC(/C=C/c2ccccn2)=Nc2ccccc2N1	6.5	-7.1	-22.1	i	45.9	107.0
COc1cc(OC)cc(N2CCN(S(=O)(=O)c3ccc(-n4cnnn4)cc3)CC2)c1	11.3	26.3	3.3	i	-10.0	105.0
CN1CCN([C@H]2CS(=O)(=O)N[C@@H]2COCc2ccccc2)CC1	x	x	-9.8	x	x	96.0
CNC(=S)Nc1sc2c(c1C(=O)OC)CCC2	16.0	24.5	18.0	+	u	98.0
Cn1c(SCC(=O)Nc2cc(=O)n(C)c(=O)n2C)nnc1C12CC3CC(CC(C3)C1)C2	x	61.0*	x	i	-5.2	x
COC(=O)C(Cc1ccccc1)NC(=S)NC(=O)c1ccccc1 (stereo not given)	-0.2	15.5	11.0	i	-5.7	97.0
Cn1c(N)c(C(=O)COC(=O)C2Cc3ccccc3CN2S(C)(=O)=O)c(=O)n(C)c1=O (stereo not given)	x	x	4.6	x	x	96.0
Clc1ccc(CN2CC[C@H]3C=CCc4cccc(c43)C2)cc1	x	x	7.1	x	x	99.0
CCOc1ccccc1Nc1nc(-c2sc(NC(=O)c3ccccc3)nc2C)cs1	10.9	87.7*	x	i	0.2	x
C=CCn1c(C)cc(C(=O)CSc2nc3ccccc3o2)c1C	20.5	13.2	-13.5	+	70.3*	95.0
CCCCC(=O)NC(=S)NNC(=O)CC#N	27.8	95.4*	31.4	i	22.5	100.0
CC1(c2ccc3noc(-c4ccccc4)c3c2)OCCO1	23.5	1.0	-7.4	i	-1.8	91.0
CSC12CCCN(CCC(C(C)(C)C)C1)C2=O (stereo not given)	x	x	x	x	x	106.0
CCc1nc2c(OCc3c(C)noc3C)cccn2c1N(C=O)Cc1ccc(OC)cc1	x	x	0.2	x	x	99.0
COc1ccc(-c2csc(C(C)(O)c3ccc(F)c(F)c3)n2)cn1 (stereo not given)	x	x	-2.2	x	x	85.0
Cn1c(-c2ccc([N+](=O)[O-])cc2)nc2ccccc21	12.2	3.5	3.9	i	-13.3	90.0

High-throughput results deposited in PubChem by several laboratories.
